ERAP1 inh = blocks human ERAP1 aminopeptidase activity. 340,000 tested, 0.15% active. recombinant ERAP1, Leu-AMC fluorescence, 60 min. Q9NZ08. inhibition, % at 10.7 µM;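 active = mean replicate inhibition of at least 30%, or all replicates individually reaching that 30% level; inactive = mean below 30% and not every replicate reaching it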
DENV2 CPE = DENV2-induced cell death inhibition; DENV2-infected cells, cytopathic effect rescue, plate reader; CPE inhibition, % at 9.99 µM; 350,000 tested, 1.7% active; in the data active = CPE inhibition above about 20%, passing the limit was not always enough; inconclusive = no clear call, values can overlap the other calls; tested in BHK-21 cells
AF4-AF9 inh = blocks AF4 peptide binding to human AF9 | AlphaScreen, biotin-AF4 peptide binding to FLAG-AF9 | inhibition, % at 10 µM | 350,000 tested, 0.47% active;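 active = every replicate reaching a set inhibition limit, whatever the replicate mean, cut at about 25% in these data; inconclusive = mean inhibition reaches that limit but some replicates miss it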
Target sequence (P42568 whole entry, looked up): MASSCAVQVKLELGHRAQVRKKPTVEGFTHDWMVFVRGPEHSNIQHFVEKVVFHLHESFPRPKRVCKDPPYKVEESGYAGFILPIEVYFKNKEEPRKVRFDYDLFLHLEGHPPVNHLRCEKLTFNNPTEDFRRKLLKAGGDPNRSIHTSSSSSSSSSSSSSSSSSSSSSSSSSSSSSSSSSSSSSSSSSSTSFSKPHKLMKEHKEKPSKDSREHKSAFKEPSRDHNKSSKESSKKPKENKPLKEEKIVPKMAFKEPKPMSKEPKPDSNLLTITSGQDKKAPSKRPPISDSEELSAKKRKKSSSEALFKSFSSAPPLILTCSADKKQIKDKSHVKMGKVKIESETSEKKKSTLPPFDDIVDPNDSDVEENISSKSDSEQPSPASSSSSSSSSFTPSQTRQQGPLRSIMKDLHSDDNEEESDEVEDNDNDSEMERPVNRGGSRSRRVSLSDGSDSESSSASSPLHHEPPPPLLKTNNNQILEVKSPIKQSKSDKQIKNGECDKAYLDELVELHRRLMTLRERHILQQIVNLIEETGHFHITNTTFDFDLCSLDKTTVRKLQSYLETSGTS
RAD52 anneal inh = RAD52 (human) annealing inhibition; 360,000 tested, 0.46% active; recombinant RAD52 DNA annealing, FRET fluorescence; inhibition, % at 18.7 µM; P43351;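 active = every replicate showing at least 50% inhibition; inconclusive = mean inhibition at least 50% but not in every replicate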
FGF22 binding-1 = FGF22 (human) thermal shift binding; recombinant FGF22 thermal shift, SYPRO orange fluorescence; percent of sucrose octasulfate shift, DMSO zero; 340,000 tested, 1.5% active; Q9HCT0; activity (Tm shift, normalised), % at 9.99 µM;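 active = mean Tm shift, scaled 0 neutral to 100 positive control, at about 1.3% or above, every replicate too, limit read from the data; inconclusive = no clear call, values can overlap the other calls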
FGF22 binding-2 = FGF22 (human) binding in thermal shift; shares compounds with FGF22 binding-1; recombinant FGF22 thermal shift, SYPRO orange fluorescence; thermal shift activity, °C (ΔTm) at 38 µM; 1,000 tested, 2% active; AID 720646;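 active = fitted rise in melting shift crosses a set limit at or below the top valid dose tested; inconclusive = flat fit at mid-level activity, or a poor quality fit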
TSA no protein = compound-only SYPRO artifact for FGF22 binders. shares compounds with FGF22 binding-1. compound-only SYPRO orange thermal shift counter-screen, no protein. AC50, µM (series often up to 38 µM). 1,000 tested, 2% active. AID 743019;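 active = rising signal whose fitted curve reaches the 0.54 level within the top valid dose, showing a melting point, actives reach about 13 µM in these data; inactive = the rest, including activity in the opposite direction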; note: value is where the raw curve crosses a fixed level and not half-maximal
Numbers stand for hits; 0 = inactive; ? = inconclusive; - = not tested or not shown. An excerpt weighted towards active compounds, which were near 4% of everything screened.

SMILES	ERAP1 inh	DENV2 CPE	AF4-AF9 inh	RAD52 anneal inh	FGF22 binding-1	FGF22 binding-2	TSA no protein
CN(C)CC(=O)Nc1ccc2c(c1)[C@@H]1C[C@H](CC(=O)N(C)C)O[C@@H](CO)[C@@H]1O2	0	0	0	0	2.3	0	0
O=C(C[C@H]1C[C@@H]2c3cc(NC(=O)NC4CCCC4)ccc3O[C@@H]2[C@H](CO)O1)NC1CCCC1	0	0	0	0	1.4	0	0
Cc1ccc(-c2ccc3c(c2)O[C@H](CN(C)Cc2ccncc2)[C@H](C)CN([C@H](C)CO)S3(=O)=O)cc1	0	?	0	0	0	-	-
O=C(OCC(=O)c1cccs1)c1cccc(C(=O)OCC(=O)c2cccs2)n1	0	0	0	0	2.2	0	0
O=C(O)c1ccccc1Nc1ccc([N+](=O)[O-])cc1	0	0	0	0	1.7	0	0
CC1(C(=O)NCc2ccccc2)CN(S(C)(=O)=O)CC(=O)N1CCc1ccccc1 (stereo not drawn)	0	0	-	0	0	-	-
COc1ccc2c(c1OC)C(=O)O[C@@H]2[C@H]1c2c(cc3c(c2OC)OCO3)CCN1C	0	0	0	0	0	-	-
C=CCC1c2cccc(C(=O)O)c2C(=O)N1c1cccc(OC)c1 (stereo not drawn)	0	0	0	0	18	0	0
CN(CC(=O)Nc1ccccc1Cl)C(=O)COC(=O)c1nc(Cl)ccc1Cl	0	0	0	0	1.6	0	0
CCOc1ccccc1OCC(=O)NC1CCSc2ccccc21 (stereo not drawn)	0	?	0	0	0	-	-
C[C@@H]1CN([C@H](C)CO)C(=O)Cc2cc(NC(=O)Nc3ccc4c(c3)OCO4)ccc2O[C@H]1CN(C)CC1CCCCC1	0	0	0	0	0	-	-
COc1ccccc1-c1cnc2c(c1)C(=O)N([C@@H](C)CO)C[C@H](C)[C@H](CN(C)C(=O)c1cccnc1)O2	0	0	0	0	1.9	0	0
CCCN(CCC)S(=O)(=O)c1ccc(C(=O)NCc2ccco2)cc1	0	0	0	0	0	-	-
O=c1c2cc([N+](=O)[O-])cc([N+](=O)[O-])c2[nH]n1-c1ccccc1	0	0	0	0	1.8	0	0
C[C@H](CO)N1C[C@H](C)[C@@H](CN(C)S(=O)(=O)c2cccs2)Oc2ncc(/C=C/c3ccccc3)cc2C1=O	0	0	0	0	0	-	-
O=C(Nc1ccc(NC(=O)c2ccc(Cl)cc2Cl)cc1)c1ccc2c(c1)OCO2	0	0	0	0	0	-	-
C/C(=N\NC(=O)COc1ccc(C)cc1C(C)C)c1cc2ccccc2o1	0	0	0	0	20	0	0
C[C@H]1CN([C@@H](C)CO)C(=O)c2cc(NC(=O)NC3CCCCC3)ccc2O[C@@H]1CN(C)Cc1ccc(C(=O)O)cc1	0	0	0	0	0	-	-
COc1cc(OC)c(C(=O)OCC(=O)NC2CCCCCCC2)cc1OC	0	0	0	0	0	-	-
CCNc1c(NS(=O)(=O)c2ccc(Br)s2)c(=O)oc2ccccc12	0	0	0	0	1.8	0	0
CN(C)C(=O)C[C@H]1C=C[C@H](NC(=O)NC2CCCCC2)[C@H](CO)O1	0	0	0	0	0	-	-
COc1ccc(-c2cc(C)no2)cc1S(=O)(=O)NCC(C)c1ccccc1 (stereo not drawn)	0	0	0	0	0	-	-
COc1cc(CCC(=O)OCC(=O)Nc2ccc(C)cc2Br)cc(OC)c1OC	0	0	0	0	28	0	0
C/C(=N\NC(=O)c1cccc(S(=O)(=O)N2CCOCC2)c1)c1ccc(OC(F)F)cc1	0	0	0	0	1.6	0	0
O=C(C[C@H]1C[C@H]2c3cc(NC(=O)NC4CCCC4)ccc3O[C@H]2[C@@H](CO)O1)NCCN1CCCCC1	0	0	0	0	19.1	0	0
SMILES	ERAP1 inh	DENV2 CPE	AF4-AF9 inh	RAD52 anneal inh	FGF22 binding-1	FGF22 binding-2	TSA no protein
CCC(=O)N1[C@H](CO)[C@@H](c2ccccc2)C12CN(Cc1cc(F)ccc1F)C2	0	0	0	0	0	-	-
Cc1ccc(S(=O)(=O)N(C)C[C@H]2Oc3ncc(Br)cc3C(=O)N([C@@H](C)CO)C[C@H]2C)cc1	0	0	0	0	5.3	0	0
CCCNC(=O)Nc1ccc2c(c1)OC[C@@H](C)N(C(=O)c1ccccc1F)C[C@@H](C)[C@H](OC)CN(C)C2=O	0	0	0	0	0	-	-
COCC(=O)N1C[C@@H](C)[C@H](OC)CN(C)C(=O)c2ccc(NC(=O)NC(C)C)cc2OC[C@@H]1C	0	0	0	0	2.2	0	0
Cc1noc(C)c1NC(=O)Nc1ccc2c(c1)C(=O)N([C@@H](C)CO)C[C@@H](C)[C@H](CN(C)Cc1ccc(C(=O)O)cc1)OCCCC[C@@H](C)O2	-	0	-	-	0	-	-
O=C(NC[C@H]1CC[C@@H]2[C@@H](CN2S(=O)(=O)c2ccccc2[N+](=O)[O-])O1)c1cccnc1	0	0	0	0	-	-	-
C[C@H]1CN([C@@H](C)CO)S(=O)(=O)c2ccc(-c3cncnc3)cc2O[C@@H]1CN(C)C(=O)C1CCCCC1	-	-	0	0	0	-	-
O=C1CC(c2ccccc2)CC(O)=C1C=Nc1ccccc1O (stereo not drawn)	0	0	0	0	0	-	-
COc1ccc(NC(=O)/C=C/C(=O)O)c([N+](=O)[O-])c1	0	0	0	0	2.2	0	0
C[C@H](CO)N1C[C@H](C)[C@@H](CN(C)C)Oc2ncc(-c3cccnc3)cc2C1=O	0	?	0	0	1.7	0	0
CN1C(=O)c2cc(NC(=O)c3cccc(F)c3)ccc2OC[C@@H]2O[C@@H](CC(=O)NCc3ccccc3Cl)CC[C@H]21	0	0	0	0	0	-	-
COc1ccc(N2CCN(CCOc3ccc4c(C)cc(=O)oc4c3)CC2)cc1	0	0	0	0	2.2	-	0
COc1ccccc1-c1cccc(-c2nc(C(=O)NCc3ccncc3)cc3c2[C@@H](CCO)N([S@](=O)C(C)(C)C)C3)c1	0	0	0	0	24	0	0
COc1ccc2c3c(n(C)c2c1)[C@@H](CO)N(Cc1ccccc1)CC31CCN(S(=O)(=O)c2ccc(C)cc2)CC1	0	?	0	0	0	-	-
CC(C)NC(=O)N(C)C[C@@H]1Oc2ccc(NC(=O)c3ccncc3)cc2C(=O)N([C@H](C)CO)C[C@H]1C	0	0	0	0	0	-	-
Cc1ccc(S(=O)(=O)N(C)c2ccc(OC(=O)COc3ccccc3)cc2)cc1	0	0	0	0	15	0	0
Cc1ccc(C(=O)Nc2c(C)cc(C)c3cccnc23)cc1	0	0	0	0	0	-	-

Assay outcomes deposited in PubChem BioAssay by Broad Institute.
